# Test results: PubChem BioAssay
# Active and inactive are the calls of the source. Unless noted, the rule behind the calls is not given here.
# Assays:
# [1] = compound effects on lung adenocarcinoma cell viability – A549, calcein-AM fluorescence, 48 h, basal, profiling panel (AID 1162); details: higher = more signal; note: test concentration not given here
# [2] = compound effects on differentiated 3T3-L1 adipocyte viability – cell-based, 3T3-L1 adipocytes, calcein-AM fluorescence, 48 h, basal, profiling panel (AID 1163); details: 3T3-L1 adipocytes viability, higher = more signal; note: test concentration not given here
# [3] = compound effects on hepatocellular carcinoma cell viability – HepG2, calcein-AM fluorescence, 48 h, basal, profiling panel (AID 1164); details: higher = more signal; note: test concentration not given here
# [4] = compound effects on multiple myeloma cell viability – MM1S, calcein-AM fluorescence, 48 h, basal, profiling panel (AID 1165); details: higher = more signal;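 note: viability of MM1S multiple myeloma cells under basal unstimulated conditions; test concentration not given here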
# [5] = calcein-AM signal in unstimulated myeloma cells – cell-based, calcein-AM fluorescence, 48 h, PK04 Diversity Set, profiling panel (AID 1166); details: RPMI8226 myeloma viability, higher = more signal;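 note: cells grown under basal conditions without added stimulus; test concentration not given here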
# [6] = JC-1 mitochondrial signal, unstimulated HepG2 cells – cell-based, JC-1 fluorescence, 24 h, 100 nL compound, profiling panel (AID 1167); details: HepG2 mitochondrial potential, higher = more signal; note: test concentration not given here
# [7] = JC-1 mitochondrial signal, unstimulated adipocytes – cell-based, JC-1 fluorescence, 3T3-L1 adipocytes, 24 h, 100 nL compound, profiling panel (AID 1168); details: JC-1 mitochondrial fluorescence, higher = more signal, called active from +8 up or from −8 down; note: test concentration not given here
# [8] = JC-1 mitochondrial signal, unstimulated myeloma cells – cell-based, JC-1 fluorescence, RPMI8226, 24 h, 100 nL compound, profiling panel (AID 1169); details: JC-1 mitochondrial potential fluorescence, higher = more signal; note: test concentration not given here
# [9] = JC-1 mitochondrial signal, unstimulated MM1S myeloma – cell-based, JC-1 fluorescence, 24 h, 100 nL compound, profiling panel (AID 1170); details: MM1S mitochondrial potential, higher = more signal; note: test concentration not given here
# [10] = resazurin metabolic signal in A549 cells – cell-based, resazurin fluorescence, 24 h, PK04 Diversity Set, profiling panel (AID 1171); details: A549 viability, higher = more signal, called active from +8 up or from −8 down; note: test concentration not given here
# [11] = resazurin metabolic signal in HepG2 cells – cell-based, resazurin fluorescence, 24 h, PK04 Diversity Set, profiling panel (AID 1172); details: HepG2 viability, higher = more signal; note: test concentration not given here
# [12] = budding yeast growth changes without added modifier – OD600, strain BY4716, 24 h, basal condition, primary screen (AID 1173); details: S. cerevisiae BY4716 growth, OD600, 24 h; higher = more signal, called active from +8 up or from −8 down
# [13] = viability profiling in MM1S myeloma cells – cell-based, resazurin fluorescence, basal, 24 h, PK04 Diversity Set, profiling panel (AID 1174); details: higher = more signal, called active from +8 up or from −8 down; note: test concentration not given here
# [14] = biological target: Dihydroorotate dehydrogenase (quinone), mitochondrial (Plasmodium falciparum (isolate 3D7)) (UniProt Q08210); assay: inhibition of P. falciparum DHODH – biochemical, C-terminal His tag, absorbance 600 nm, primary screen (AID 1175); details: PfDHODH enzyme, DCIP absorbance 600 nm; higher = more signal, called active from +8 up or from −8 down;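 note: recombinant parasite enzyme with a five histidine tag at its C terminus; test concentration not given here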
# [15] = growth modulation of vineyard yeast isolate – strain RM11-1a, OD600, basal, 24 h, primary screen (AID 1177);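 note: cultures grown under basal conditions with no added stressor; test concentration not given here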; details: S. cerevisiae RM11-1a growth, OD600, 24 h; higher = more signal, called active from +8 up or from −8 down
# [16] = growth of efflux-deficient E. coli DRC39 – strain DRC39, OD650, 24 h, E. coli filamentation inducers, primary screen (AID 1178);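 note: growth measured as culture turbidity by optical density at 650 nm; test concentration not given here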; details: E. coli DRC39 acrAB, higher = more signal, called active from +8 up or from −8 down
# [17] = growth of efflux-deficient E. coli DRC39 – strain DRC39, OD650, 48 h, E. coli filamentation inducers, primary screen (AID 1179);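 note: screen aims at cell division blockers that make cells filament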; details: E. coli DRC39 delta-acrAB growth, higher = more signal, called active from +8 up or from −8 down
# [18] = viability profiling in RPMI8226 myeloma cells – cell-based, resazurin fluorescence, basal, 24 h, PK04 Diversity Set, profiling panel (AID 1180); details: higher = more signal;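 note: RPMI8826 multiple myeloma cell line at 5000 cells per well; test concentration not given here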
# [19] = biological target: E3 ubiquitin-protein ligase XIAP (Homo sapiens) (UniProt P98170); assay: small molecules binding XIAP protein – biophysical, small-molecule microarray, fluorescence 635 nm, primary screen (AID 1181); details: higher = more signal;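 note: score merges 667 nm emission and signal to noise over triplicate slides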
# [20] = inhibition of PAO1 biofilm formation – strain PAO1, LB-PBS medium, absorbance 600 nm, primary screen (AID 1176); note: test concentration not given here; details: P. aeruginosa PAO1 growth/biofilm, A600, 12 h; higher = more signal
# E3 ubiquitin-protein ligase XIAP (Homo sapiens), sequence (P98170 whole entry, looked up): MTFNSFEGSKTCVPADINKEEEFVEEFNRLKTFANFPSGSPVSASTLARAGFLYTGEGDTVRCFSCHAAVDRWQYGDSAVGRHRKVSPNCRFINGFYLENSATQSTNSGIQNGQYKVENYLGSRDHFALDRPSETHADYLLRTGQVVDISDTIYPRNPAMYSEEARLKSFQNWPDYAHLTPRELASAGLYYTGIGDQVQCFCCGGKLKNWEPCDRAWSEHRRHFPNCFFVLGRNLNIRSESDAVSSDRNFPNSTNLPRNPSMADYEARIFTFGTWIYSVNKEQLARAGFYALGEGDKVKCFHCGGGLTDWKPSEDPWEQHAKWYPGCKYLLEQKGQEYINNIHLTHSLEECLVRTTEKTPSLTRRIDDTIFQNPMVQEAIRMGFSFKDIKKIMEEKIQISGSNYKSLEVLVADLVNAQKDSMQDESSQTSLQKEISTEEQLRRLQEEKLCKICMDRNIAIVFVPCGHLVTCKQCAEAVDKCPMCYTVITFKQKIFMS
# Dihydroorotate dehydrogenase (quinone), mitochondrial (Plasmodium falciparum (isolate 3D7)), sequence (Q08210 whole entry, looked up): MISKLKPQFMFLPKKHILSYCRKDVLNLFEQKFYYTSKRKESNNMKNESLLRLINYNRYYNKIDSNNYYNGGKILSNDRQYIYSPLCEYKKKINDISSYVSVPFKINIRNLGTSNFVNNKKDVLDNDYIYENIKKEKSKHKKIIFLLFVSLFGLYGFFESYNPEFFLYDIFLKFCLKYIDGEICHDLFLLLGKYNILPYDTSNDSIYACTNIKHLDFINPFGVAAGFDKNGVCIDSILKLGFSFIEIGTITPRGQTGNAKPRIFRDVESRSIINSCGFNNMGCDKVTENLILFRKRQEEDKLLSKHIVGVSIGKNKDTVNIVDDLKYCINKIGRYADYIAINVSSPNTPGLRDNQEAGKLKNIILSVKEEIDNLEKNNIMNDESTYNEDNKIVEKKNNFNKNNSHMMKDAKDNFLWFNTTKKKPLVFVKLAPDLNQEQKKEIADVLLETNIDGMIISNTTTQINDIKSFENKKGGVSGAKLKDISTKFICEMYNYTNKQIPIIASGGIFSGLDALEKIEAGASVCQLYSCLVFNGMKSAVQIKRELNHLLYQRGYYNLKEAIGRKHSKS
SMILES,z-score [1],z-score [2],z-score [3],z-score [4],z-score [5],z-score [6],z-score [7],z-score [8],z-score [9],z-score [10],z-score [11],z-score [12],z-score [13],composite z-score [14],z-score [15],z-score [16],z-score [17],z-score [18],composite z-score [19],z-score [20]
CC(=O)NCCCC[C@@H]1NC(=O)[C@@H]2C[C@H](C(=O)NCCCCCCN(C)C)[C@H](c3ccc(O)cc3)N2C1=O,-0.378,1.28,-1.04,-0.365,0.495,1.43,0.957 (inactive),0.641,0.925,0.318 (inactive),0.478,-0.574 (inactive),1.12 (inactive),0.266 (inactive),0.662 (inactive),0.325 (inactive),0.249 (inactive),0.912,0.103,
CN1C(=O)C2C=CC(C(O)C3CC=CCC3)N(Nc3ccccc3)C2C1=O (stereo not drawn),-0.653,-1.14,-0.661,0.228,-1.56,-0.965,-0.117 (inactive),0.116,-0.608,-0.293 (inactive),-0.488,0.122 (inactive),-0.533 (inactive),0.0707 (inactive),0.0862 (inactive),-1.11 (inactive),-0.196 (inactive),-0.568,0.301,0.847 (inactive)
C=C(CCCC)C(=O)CC[C@@H](OC(C)=O)c1ccccc1OCCO,0.509,-0.0795,-0.54,-2.62,-1.67,-0.684,1.08 (inactive),-0.76,0.93,0.288 (inactive),-0.0263,-12.5 (active),0.304 (inactive),-2.71 (inactive),2.05 (inactive),0.662 (inactive),0.378 (inactive),-0.277,-0.193,0.0022 (inactive)
C=CCC(OC(C)=O)[C@@H]1[C@@H](N(Cc2ccc(-c3ccccc3)cc2)C(=O)c2ccc(-c3ccccc3)cc2)c2cc(OCCCO)ccc2N1C(=O)Cc1ccc(OC)cc1 (stereo partly drawn),-0.111,0.6,0.551,-0.769,-0.904,0.424,-0.972 (inactive),-0.0615,-0.142,0.78 (inactive),-0.149,0.335 (inactive),0.108 (inactive),-0.979 (inactive),-1.14 (inactive),-0.0223 (inactive),0.185 (inactive),0.202,-0.0596,0.0429 (inactive)
COc1ccc([Si](C)(C)[C@H]2[C@H](CC(=O)N3Cc4ccccc4C[C@H]3CO)O[C@@]3(C(=O)N(Cc4cccc(N5CCOC5=O)c4)c4ccccc43)[C@@H]2C)cc1,0.443,0.373,-0.632,-0.913,-0.727,1.31,0.405 (inactive),-1.1,-0.223,-0.399 (inactive),-0.341,-2.22 (inactive),-1.71 (inactive),-0.135 (inactive),0.446 (inactive),1.63 (inactive),0.856 (inactive),-1.75,0.22,
Cc1ccc(S[C@]2(C(=O)NC(C)C)CC(=O)N(C3Cc4ccccc4C3)[C@@H]2c2ccc(CO)cc2)cc1,0.0188,2.29,0.0794,0.549,-1.02,0.0355,-0.636 (inactive),0.758,0.643,-0.0208 (inactive),0.0858,-0.0445 (inactive),0.48 (inactive),-0.335 (inactive),-0.792 (inactive),-0.127 (inactive),-0.768 (inactive),0.33,0.0181,0.229 (inactive)
COc1cc2c(cc1OC)CN(C(=O)[C@H]1[C@@H]3C(=O)O[C@@H](c4ccccc4)[C@@H](c4ccccc4)N3[C@@H](c3ccccc3OCCO)[C@]13C(=O)Nc1ccc(C#CC4(O)CCCCCC4)cc13)CC2,0.434,-0.0514,1.64,-0.988,-1.93,-0.198,0.994 (inactive),-0.812,-1.41,-0.771 (inactive),0.714,0.0302 (inactive),-0.492 (inactive),0.682 (inactive),2.15 (inactive),0.667 (inactive),1.61 (inactive),0.248,-0.12,2.63 (inactive)
COc1ccc([Si](C)(C)[C@@H]2[C@@H](CCO)O[C@]3(C(=O)N(Cc4ccc(NC(=O)[C@H](C)O)cc4)c4ccccc43)[C@H]2C)cc1,-2.45,1.63,-2.43,-2.97,-2.49,-1.84,0.492 (inactive),-1.12,-0.492,-2.95 (inactive),-1.84,-0.177 (inactive),-6.71 (inactive),-1.07 (inactive),3.7 (inactive),1.26 (inactive),0.335 (inactive),-5.69,-0.0497,-0.717 (inactive)
[N-]=[N+]=NCc1ccccc1C[C@@]1(C(=O)O)N=C(c2ccc(OCCCO)cc2)O[C@@H]1c1ccccc1N=[N+]=[N-],0.593,0.0001,0.435,-1.52,-2.27,-1.58,0.428 (inactive),-0.898,-1.31,-1.32 (inactive),0.0549,-1 (inactive),-1.47 (inactive),0.313 (inactive),-0.268 (inactive),0.604 (inactive),0.331 (inactive),-0.876,0.0524,0.755 (inactive)
